Data as given in ChEMBL document CHEMBL2218924, “A broad activity screen in support of a chemogenomic map for kinase signalling research and drug discovery” (Biochem J, 2013).

How the values were obtained:
[1] = target: T1, Serine/threonine-protein kinase haspin (Homo sapiens) (UniProt Q8TF76); conditions: at 1 µM
T1 sequence (whole entry): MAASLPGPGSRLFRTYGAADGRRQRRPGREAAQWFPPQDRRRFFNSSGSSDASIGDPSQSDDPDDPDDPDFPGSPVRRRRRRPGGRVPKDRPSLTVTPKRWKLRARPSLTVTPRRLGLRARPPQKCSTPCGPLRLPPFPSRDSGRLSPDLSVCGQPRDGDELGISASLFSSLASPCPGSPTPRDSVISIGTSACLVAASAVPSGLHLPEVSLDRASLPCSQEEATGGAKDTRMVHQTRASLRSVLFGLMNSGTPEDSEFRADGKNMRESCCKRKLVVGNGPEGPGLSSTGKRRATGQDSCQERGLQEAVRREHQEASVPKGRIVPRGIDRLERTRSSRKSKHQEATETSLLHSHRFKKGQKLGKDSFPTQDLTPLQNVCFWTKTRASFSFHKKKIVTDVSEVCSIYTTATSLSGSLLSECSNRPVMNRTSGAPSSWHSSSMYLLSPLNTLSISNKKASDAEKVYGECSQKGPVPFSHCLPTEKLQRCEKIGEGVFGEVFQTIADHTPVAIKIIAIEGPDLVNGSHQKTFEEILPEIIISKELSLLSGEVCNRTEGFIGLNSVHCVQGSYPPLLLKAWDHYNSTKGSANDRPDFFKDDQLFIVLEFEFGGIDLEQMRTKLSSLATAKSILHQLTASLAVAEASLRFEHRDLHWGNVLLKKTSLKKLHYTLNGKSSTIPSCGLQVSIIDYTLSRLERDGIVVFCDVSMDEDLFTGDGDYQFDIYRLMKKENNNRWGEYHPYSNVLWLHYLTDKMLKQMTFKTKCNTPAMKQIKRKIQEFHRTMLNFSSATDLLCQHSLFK

[2] = target: T1, Serine/threonine-protein kinase haspin (Homo sapiens); conditions: at 10 µM
[3] = target: Tyrosine-protein kinase HCK (Homo sapiens) (UniProt P08631); conditions: at 1 µM
[4] = target: Tyrosine-protein kinase HCK (Homo sapiens) (UniProt P08631); conditions: at 10 µM
[5] = target: Tyrosine-protein kinase HCK (Homo sapiens) (UniProt P08631); conditions: at 1 µM; remark: listed apart in the source
[6] = target: Tyrosine-protein kinase HCK (Homo sapiens) (UniProt P08631); conditions: at 10 µM; remark: listed apart in the source
[7] = target: Insulin-like growth factor 1 receptor (Homo sapiens) (UniProt P08069); conditions: at 1 µM
[8] = target: Insulin-like growth factor 1 receptor (Homo sapiens) (UniProt P08069); conditions: at 10 µM
[9] = target: T2, Protein kinase C zeta type (Homo sapiens) (UniProt Q05513); conditions: at 10 µM
T2 sequence (whole entry): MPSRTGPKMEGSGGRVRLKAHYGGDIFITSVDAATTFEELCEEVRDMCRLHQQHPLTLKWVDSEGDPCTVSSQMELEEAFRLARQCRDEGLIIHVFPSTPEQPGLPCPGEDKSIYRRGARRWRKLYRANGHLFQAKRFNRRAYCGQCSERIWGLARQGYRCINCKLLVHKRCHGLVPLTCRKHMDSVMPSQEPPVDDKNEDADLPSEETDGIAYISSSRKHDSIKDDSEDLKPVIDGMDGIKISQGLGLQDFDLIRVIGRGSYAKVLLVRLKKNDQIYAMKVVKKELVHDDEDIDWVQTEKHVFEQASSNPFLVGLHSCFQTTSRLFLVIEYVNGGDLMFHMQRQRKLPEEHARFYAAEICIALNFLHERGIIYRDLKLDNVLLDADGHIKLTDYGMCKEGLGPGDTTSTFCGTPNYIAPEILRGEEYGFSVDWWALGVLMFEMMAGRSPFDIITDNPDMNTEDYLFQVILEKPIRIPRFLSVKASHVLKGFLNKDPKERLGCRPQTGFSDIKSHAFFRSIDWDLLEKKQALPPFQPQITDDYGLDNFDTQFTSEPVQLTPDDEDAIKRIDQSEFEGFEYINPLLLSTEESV

[10] = target: Protein kinase C theta type (Homo sapiens) (UniProt Q04759); conditions: at 1 µM
[11] = target: Protein kinase C theta type (Homo sapiens) (UniProt Q04759); conditions: at 10 µM
[12] = target: T3, Protein kinase C iota type (Homo sapiens) (UniProt P41743); conditions: at 1 µM
T3 sequence (whole entry): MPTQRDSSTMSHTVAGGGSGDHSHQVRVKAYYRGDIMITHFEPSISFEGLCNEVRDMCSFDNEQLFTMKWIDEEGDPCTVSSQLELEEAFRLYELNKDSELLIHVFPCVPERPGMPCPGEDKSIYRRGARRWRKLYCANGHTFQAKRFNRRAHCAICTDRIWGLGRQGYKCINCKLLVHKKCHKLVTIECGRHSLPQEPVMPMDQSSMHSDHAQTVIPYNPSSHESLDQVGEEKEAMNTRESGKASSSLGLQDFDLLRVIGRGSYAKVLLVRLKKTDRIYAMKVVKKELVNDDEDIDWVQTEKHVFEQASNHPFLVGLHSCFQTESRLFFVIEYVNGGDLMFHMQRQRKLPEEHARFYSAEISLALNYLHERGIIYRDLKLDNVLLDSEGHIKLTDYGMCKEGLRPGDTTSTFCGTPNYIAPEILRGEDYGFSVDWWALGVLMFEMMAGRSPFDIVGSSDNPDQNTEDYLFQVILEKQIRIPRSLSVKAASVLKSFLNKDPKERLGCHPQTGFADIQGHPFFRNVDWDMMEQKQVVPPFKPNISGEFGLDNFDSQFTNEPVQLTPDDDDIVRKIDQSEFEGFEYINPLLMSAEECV

[13] = target: T3, Protein kinase C iota type (Homo sapiens); conditions: at 10 µM
[14] = target: T4, Serine/threonine-protein kinase D2 (Homo sapiens) (UniProt Q9BZL6); conditions: at 1 µM
T4 sequence (whole entry): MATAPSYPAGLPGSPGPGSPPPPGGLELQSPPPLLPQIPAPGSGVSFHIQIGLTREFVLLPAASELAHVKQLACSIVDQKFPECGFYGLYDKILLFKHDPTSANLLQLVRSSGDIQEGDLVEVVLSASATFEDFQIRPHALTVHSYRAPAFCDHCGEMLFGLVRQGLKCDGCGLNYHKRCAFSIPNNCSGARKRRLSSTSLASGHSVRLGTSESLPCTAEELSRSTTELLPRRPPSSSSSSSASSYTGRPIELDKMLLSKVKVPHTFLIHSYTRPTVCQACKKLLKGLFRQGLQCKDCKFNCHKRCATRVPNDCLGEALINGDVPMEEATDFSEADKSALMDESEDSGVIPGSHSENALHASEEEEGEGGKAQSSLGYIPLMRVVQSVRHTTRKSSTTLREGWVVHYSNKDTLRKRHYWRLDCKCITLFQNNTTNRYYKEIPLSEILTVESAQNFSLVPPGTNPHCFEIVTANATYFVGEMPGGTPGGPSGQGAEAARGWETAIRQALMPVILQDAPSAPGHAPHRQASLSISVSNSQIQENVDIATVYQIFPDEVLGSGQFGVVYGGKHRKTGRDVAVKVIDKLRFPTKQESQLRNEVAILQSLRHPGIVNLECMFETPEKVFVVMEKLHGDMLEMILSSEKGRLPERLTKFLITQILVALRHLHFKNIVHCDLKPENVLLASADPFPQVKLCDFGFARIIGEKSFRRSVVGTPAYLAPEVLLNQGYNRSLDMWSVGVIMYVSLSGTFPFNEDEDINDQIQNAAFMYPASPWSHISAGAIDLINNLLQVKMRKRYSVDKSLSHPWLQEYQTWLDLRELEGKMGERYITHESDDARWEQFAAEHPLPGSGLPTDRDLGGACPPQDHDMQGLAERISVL

[15] = target: T4, Serine/threonine-protein kinase D2 (Homo sapiens); conditions: at 10 µM
[16] = target: Homeodomain-interacting protein kinase 3 (Homo sapiens) (UniProt Q9H422); conditions: at 10 µM
[17] = target: Protein kinase C eta type (Homo sapiens) (UniProt P24723); conditions: at 1 µM
[18] = target: Protein kinase C eta type (Homo sapiens) (UniProt P24723); conditions: at 10 µM
[19] = target: T5, Serine/threonine-protein kinase D1 (Homo sapiens) (UniProt Q15139); conditions: at 1 µM
T5 sequence (whole entry): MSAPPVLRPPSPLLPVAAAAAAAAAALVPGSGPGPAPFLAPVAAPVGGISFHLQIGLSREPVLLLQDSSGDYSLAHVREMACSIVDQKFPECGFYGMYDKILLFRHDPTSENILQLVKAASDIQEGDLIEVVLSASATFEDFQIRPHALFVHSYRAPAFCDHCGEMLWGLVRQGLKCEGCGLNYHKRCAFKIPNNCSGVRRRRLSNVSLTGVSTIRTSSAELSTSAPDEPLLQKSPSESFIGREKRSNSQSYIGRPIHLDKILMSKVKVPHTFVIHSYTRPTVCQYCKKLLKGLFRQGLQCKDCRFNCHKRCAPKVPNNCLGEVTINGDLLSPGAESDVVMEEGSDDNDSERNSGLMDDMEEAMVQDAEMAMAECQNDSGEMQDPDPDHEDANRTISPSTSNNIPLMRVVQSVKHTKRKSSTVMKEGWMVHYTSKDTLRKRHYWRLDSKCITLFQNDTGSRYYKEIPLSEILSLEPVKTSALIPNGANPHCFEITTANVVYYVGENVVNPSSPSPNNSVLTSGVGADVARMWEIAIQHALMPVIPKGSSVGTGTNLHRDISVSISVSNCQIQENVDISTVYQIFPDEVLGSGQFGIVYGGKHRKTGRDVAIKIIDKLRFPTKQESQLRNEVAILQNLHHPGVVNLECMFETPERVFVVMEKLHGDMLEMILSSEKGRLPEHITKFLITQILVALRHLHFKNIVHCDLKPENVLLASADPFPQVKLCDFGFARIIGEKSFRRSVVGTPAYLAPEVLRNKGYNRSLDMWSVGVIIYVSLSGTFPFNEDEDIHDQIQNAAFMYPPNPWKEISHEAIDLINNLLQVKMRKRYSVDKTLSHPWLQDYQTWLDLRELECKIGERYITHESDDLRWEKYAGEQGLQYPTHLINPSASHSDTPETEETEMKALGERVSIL

[20] = target: T5, Serine/threonine-protein kinase D1 (Homo sapiens); conditions: at 10 µM

Sequence of Tyrosine-protein kinase HCK (Homo sapiens) (P08631 2-526 limits assumed): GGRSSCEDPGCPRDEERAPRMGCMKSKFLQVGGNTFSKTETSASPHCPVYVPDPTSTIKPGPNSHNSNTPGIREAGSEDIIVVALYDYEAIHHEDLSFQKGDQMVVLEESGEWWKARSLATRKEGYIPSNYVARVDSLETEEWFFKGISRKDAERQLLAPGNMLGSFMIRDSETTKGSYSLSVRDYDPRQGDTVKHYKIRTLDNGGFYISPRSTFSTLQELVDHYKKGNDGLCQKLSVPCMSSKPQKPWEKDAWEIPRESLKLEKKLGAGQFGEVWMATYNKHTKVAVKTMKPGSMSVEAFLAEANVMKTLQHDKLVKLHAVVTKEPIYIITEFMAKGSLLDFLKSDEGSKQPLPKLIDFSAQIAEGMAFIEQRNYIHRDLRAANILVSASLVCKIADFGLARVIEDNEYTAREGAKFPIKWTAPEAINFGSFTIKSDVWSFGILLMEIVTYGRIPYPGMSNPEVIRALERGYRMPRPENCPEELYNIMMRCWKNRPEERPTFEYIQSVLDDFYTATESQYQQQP
Sequence of Insulin-like growth factor 1 receptor (Homo sapiens) (P08069 31-736 limits assumed): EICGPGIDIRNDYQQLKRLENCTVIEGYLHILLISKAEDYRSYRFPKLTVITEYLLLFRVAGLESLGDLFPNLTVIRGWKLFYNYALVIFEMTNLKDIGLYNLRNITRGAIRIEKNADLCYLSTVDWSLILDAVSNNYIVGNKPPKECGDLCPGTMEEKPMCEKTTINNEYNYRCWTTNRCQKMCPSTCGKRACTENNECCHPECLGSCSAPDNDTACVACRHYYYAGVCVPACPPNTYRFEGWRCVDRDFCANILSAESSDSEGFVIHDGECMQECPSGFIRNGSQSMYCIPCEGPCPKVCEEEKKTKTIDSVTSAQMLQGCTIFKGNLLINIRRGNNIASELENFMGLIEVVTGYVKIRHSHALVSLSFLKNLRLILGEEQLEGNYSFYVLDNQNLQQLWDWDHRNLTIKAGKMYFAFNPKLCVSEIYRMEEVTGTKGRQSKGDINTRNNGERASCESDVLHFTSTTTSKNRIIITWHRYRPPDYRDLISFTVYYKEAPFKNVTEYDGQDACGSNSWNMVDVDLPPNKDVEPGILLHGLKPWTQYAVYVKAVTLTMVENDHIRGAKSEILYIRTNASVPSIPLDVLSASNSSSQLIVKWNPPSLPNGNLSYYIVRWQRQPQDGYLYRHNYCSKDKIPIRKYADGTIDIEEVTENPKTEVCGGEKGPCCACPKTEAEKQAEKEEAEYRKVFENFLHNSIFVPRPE
Sequence of Insulin-like growth factor 1 receptor (Homo sapiens) (P08069 741-1367 limits assumed): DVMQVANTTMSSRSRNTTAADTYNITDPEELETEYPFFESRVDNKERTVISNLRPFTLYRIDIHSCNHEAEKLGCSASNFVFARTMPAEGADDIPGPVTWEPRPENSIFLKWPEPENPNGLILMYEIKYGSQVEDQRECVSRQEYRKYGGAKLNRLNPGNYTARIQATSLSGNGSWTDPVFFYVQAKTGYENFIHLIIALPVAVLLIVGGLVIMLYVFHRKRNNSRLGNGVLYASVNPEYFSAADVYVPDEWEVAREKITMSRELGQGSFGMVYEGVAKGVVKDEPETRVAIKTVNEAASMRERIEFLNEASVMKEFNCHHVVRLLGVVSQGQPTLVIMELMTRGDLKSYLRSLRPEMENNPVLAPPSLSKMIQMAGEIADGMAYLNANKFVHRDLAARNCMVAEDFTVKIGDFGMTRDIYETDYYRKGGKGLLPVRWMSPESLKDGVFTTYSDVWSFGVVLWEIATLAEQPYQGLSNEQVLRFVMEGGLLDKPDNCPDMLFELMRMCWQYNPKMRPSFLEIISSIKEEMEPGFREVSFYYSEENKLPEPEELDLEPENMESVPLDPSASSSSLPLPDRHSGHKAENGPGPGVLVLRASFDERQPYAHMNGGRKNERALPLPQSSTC
Sequence of Protein kinase C eta type (Homo sapiens) (P24723 whole entry): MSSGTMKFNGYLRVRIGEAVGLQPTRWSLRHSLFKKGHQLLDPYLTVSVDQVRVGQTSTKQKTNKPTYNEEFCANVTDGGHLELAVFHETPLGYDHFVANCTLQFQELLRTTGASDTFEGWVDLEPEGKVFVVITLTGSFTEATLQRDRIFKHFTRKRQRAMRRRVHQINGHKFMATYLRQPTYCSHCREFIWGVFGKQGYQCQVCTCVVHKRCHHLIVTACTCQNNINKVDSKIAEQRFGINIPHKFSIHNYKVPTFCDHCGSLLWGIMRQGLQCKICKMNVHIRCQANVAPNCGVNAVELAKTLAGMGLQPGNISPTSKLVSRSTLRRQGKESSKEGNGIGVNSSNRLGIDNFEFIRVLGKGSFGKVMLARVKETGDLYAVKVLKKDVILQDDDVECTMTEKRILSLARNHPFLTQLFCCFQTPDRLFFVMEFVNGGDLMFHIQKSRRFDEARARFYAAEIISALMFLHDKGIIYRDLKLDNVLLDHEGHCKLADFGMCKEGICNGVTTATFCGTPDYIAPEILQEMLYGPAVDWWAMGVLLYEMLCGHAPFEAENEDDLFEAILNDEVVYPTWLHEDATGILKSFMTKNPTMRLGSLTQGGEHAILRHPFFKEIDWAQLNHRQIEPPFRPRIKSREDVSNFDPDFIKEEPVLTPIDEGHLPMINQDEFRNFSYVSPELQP
Sequence of Protein kinase C theta type (Homo sapiens) (Q04759 whole entry, looked up): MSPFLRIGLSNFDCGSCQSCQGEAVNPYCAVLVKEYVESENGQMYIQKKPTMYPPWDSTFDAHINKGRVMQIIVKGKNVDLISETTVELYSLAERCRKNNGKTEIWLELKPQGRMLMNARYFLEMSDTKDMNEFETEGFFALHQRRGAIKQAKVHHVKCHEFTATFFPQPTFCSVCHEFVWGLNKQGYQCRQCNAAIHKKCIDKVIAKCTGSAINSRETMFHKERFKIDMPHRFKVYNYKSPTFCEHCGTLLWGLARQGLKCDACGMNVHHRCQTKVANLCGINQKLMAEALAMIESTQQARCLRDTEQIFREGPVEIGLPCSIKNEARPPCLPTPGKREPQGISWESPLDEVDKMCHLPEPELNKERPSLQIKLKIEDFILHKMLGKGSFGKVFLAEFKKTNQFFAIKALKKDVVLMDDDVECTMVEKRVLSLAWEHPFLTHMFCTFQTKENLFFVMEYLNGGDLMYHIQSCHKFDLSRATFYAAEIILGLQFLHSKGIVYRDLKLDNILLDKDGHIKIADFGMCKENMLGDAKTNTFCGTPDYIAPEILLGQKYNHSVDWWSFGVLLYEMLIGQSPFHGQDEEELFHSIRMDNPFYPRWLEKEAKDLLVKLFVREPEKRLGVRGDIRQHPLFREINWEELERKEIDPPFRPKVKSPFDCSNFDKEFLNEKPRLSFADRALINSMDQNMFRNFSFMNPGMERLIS
Sequence of Homeodomain-interacting protein kinase 3 (Homo sapiens) (Q9H422 whole entry, looked up): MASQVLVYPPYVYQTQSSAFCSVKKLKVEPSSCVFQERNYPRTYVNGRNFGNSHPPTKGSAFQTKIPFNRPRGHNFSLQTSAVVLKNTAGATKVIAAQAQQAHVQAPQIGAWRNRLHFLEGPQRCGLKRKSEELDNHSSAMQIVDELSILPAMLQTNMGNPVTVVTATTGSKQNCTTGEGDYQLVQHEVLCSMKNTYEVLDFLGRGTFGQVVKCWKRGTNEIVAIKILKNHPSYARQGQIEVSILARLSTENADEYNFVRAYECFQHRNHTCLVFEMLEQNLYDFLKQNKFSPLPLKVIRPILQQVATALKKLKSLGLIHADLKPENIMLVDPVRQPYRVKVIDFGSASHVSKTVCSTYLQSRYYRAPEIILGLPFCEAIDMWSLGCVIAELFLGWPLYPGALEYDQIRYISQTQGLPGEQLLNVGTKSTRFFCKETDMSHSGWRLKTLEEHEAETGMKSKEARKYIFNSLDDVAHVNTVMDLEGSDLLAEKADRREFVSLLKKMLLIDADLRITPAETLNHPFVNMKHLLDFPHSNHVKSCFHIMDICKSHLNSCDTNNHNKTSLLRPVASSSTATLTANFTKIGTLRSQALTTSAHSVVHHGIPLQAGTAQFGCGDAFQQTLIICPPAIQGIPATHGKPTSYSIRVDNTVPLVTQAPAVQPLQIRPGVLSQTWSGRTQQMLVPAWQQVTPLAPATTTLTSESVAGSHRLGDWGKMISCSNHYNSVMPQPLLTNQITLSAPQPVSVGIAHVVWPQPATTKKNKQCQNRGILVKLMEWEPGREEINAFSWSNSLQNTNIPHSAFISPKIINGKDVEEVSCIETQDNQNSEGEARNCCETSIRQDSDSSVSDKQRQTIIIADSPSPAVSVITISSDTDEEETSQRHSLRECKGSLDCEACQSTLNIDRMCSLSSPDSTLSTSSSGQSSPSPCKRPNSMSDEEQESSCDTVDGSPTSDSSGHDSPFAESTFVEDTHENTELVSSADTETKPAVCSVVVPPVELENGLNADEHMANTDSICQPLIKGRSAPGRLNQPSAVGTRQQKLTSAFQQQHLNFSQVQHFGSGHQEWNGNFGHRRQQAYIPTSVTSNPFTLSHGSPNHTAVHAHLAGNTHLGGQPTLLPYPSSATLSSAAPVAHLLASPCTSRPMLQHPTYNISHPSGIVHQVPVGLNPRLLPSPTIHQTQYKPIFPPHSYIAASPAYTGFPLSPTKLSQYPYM

Row | SMILES | residual activity [1] [%] | residual activity [2] [%] | residual activity [3] [%] | residual activity [4] [%] | residual activity [5] [%] | residual activity [6] [%] | residual activity [7] [%] | residual activity [8] [%] | residual activity [9] [%] | residual activity [10] [%] | residual activity [11] [%] | residual activity [12] | residual activity [13] [%] | residual activity [14] [%] | residual activity [15] [%] | residual activity [16] [%] | residual activity [17] [%] | residual activity [18] [%] | residual activity [19] [%] | residual activity [20] [%]
1 | Cc1cc(Nc2nc(-c3ccccc3)nc3ccccc23)n[nH]1 | 103 | 67 | 23 | 4 | 27 | 5 | 17 | 1 | 102 | 64 | 26 | 112% (inactive) | 107 | 110 | 104 |  |  |  |  | 
2 | Oc1ccc(Nc2nc(-c3ccc(Cl)cc3)cs2)cc1 | 88 | 84 | 89 | 69 | 97 | 86 | 120 | 101 | 87 | 100 | 114 | 109% (inactive) | 103 | 106 | 93 | 85 | 78 | 79 | 94 | 100
3 | COc1cc2ncc(-c3ccccc3)nc2cc1OC | 76 | 64 | 69 | 56 |  |  | 133 |  |  |  |  |  | 68 | 96 | 99 | 100 |  |  |  | 
4 | CC(=O)c1ccc(N2CCOCC2)cc1O | 78 | 39 | 84 | 74 | 97 | 107 | 148 |  | 106 | 109 | 102 | 84% (inactive) | 106 | 93 | 109 | 98 | 92 | 84 | 92 | 95
5 | N#CC(C#N)=C(N)/C(C#N)=C/c1ccc(O)cc1 | 88 | 65 | 84 | 64 | 99 | 87 |  |  |  |  |  | 81% (inactive) | 75 |  |  |  | 118 | 81 | 93 | 
6 | CO[C@H]1[C@@H](OC)C[C@H](C)[C@@H](OC)C2=CC(=O)C=C(NC(=O)/C(C)=C/C=C/[C@H](OC)[C@@H](OC(N)=O)/C(C)=C/[C@@H]1C)C2=O | 88 | 78 | 78 | 76 |  | 103 | 137 | 113 | 106 | 100 | 98 | 92% (inactive) | 71 | 102 | 110 | 105 | 118 | 83 | 119 | 102
7 | N#Cc1cnc2cnc(NCc3cccnc3)cc2c1Nc1ccc(F)c(Cl)c1 | 102 | 67 | 17 | 12 |  | 91 | 97 |  | 94 | 4 | 5 |  |  | 101 | 91 |  | 85 | 83 | 80 | 39
8 | COc1cc2ncnc(N3CCN(C(=O)Nc4ccc(Oc5ccccc5)cc4)CC3)c2cc1OC | 79 | 82 | 79 | 71 | 91 | 85 |  |  | 116 | 94 | 108 | 90% (inactive) | 99 | 103 | 99 | 102 | 98 | 74 | 102 | 66
9 | CC[n+]1c(/C=C/N(C)c2ccccc2)n(-c2ccccc2)c2ccc(-c3nc4ccccc4s3)cc21 | 99 | 59 | 97 | 34 | 104 | 95 | 126 | 43 | 96 | 96 | 84 | 93% (inactive) | 88 | 95 | 114 |  | 119 | 88 | 92 | 90
10 | CO[C@@H]1[C@H](N(C)C(=O)c2ccccc2)C[C@H]2O[C@]1(C)n1c3ccccc3c3c4c(c5c6ccccc6n2c5c31)C(=O)NC4 | 78 | 43 | 7 | 5 |  | 12 | 115 | 68 | 102 | 15 | 11 | 79% (inactive) | 85 | 101 | 92 | 68 | 84 | 29 | 85 | 
